# Measurements taken from PubChem BioAssay AID624351 (Southern Research Specialized Biocontainment Screening …, 2012).
# The whole screen tested about 2,400 compounds, of which about 1,400 (58%) were called active. So high a share suggests a set chosen from earlier hits. Some of the results follow. Unmarked numbers belong to inactive results.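 The calls were made as follows: active = inhibition of 30% or more at any tested dose; inconclusive = primary hits over the limit that were never retested; inactive = the rest.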
# Assay: coupled detection enzyme interference, dose response, artefact control for MgcRacGAP inhibitor project, biochemical, coupled enzyme counter-screen (AID 624351);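 also: signal is the ADP detection kit reading of free GDP without any GAP enzyme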;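 as to inhibition: 0% = median positive control wells and 100% = median negative control wells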
# Details: ADP Hunter coupled enzyme counter-screen, fluorescence, no MgcRacGAP; series mostly up to 80 µM; inhibition: at the top concentration
Compound,inhibition,IC50
CN1CCCN(Cc2ccccc2C(F)(F)F)CC1,24.1%,–
CC1(C)CC(=O)C2=C(C1)Nc1ccccc1S2,–,23.1 µM (active)
COc1cc(/C=C/C(=O)OCC(=O)N2CCCc3ccccc32)ccc1O,–,27.8 µM (active)
O=C(CN1CCCCCC1)NCC1CCCO1 (configuration not stated),18.5%,–
N#CC1=C(N)NC(=S)C(C(N)=O)C1c1ccc([N+](=O)[O-])cc1 (configuration not stated),-6.08%,–
COc1cc(/C=N/NC(=O)CNc2n[nH]c(=O)[nH]c2=O)ccc1O,–,39.7 µM (active)
COc1cc(/C=C/C(=O)OCC(=O)NC(=O)NC(C)(C)C)ccc1O,–,62.6 µM (active)
Nc1cc([N+](=O)[O-])ccc1Nc1ccc(O)cc1,–,36.7 µM (active)
COC1=C/C(=C/c2c(N)n3cc(C)sc3nc2=O)C=CC1=O,–,82 µM (active)
COc1cc(/C=N\NC(=O)c2ccc(Cn3nc([N+](=O)[O-])c(Cl)c3C)o2)ccc1O,–,33.9 µM (active)
Cc1ccc(C2C=NN(c3ccccc3)C2=O)cc1 (configuration not stated),–,78.2 µM (active)
CCCC(=Nc1ccc(N)cc1)C1=C(O)C(C(=O)OC)C(C)(C)CC1=O (configuration not stated),–,14.8 µM (active)
COc1ccc(CN2CCCN(C)CC2)c(OC)c1C,16.2%,–
Cc1ccn2c(NC3CCCC3)c(-c3ccncc3)nc2c1,–,49 µM (active)
COc1ccc(/C=N/Nc2cc(C)nc3c(C)cccc23)cc1,9.08%,–
COc1ccc(O/C(=N\S(=O)(=O)c2ccccc2)c2ccccc2)cc1,–,46.1 µM (active)
COc1cccc(/C=N/n2c(-c3n[nH]c4c3CCC4)n[nH]c2=S)c1O,–,54.6 µM (active)
COc1cc(/C=N/NC(=O)C2(O)c3ccccc3-c3ccccc32)ccc1O,–,45.5 µM (active)
Oc1ccc2ccc(Cl)cc2c1,–,53.9 µM (active)
Cc1cc(C)c(S(=O)(=O)Nc2ccc(N(C)C)cc2)c(C)c1-n1cnnn1,–,44.4 µM (active)
CCOc1cc(CNc2ccc(N3CCCCC3)cc2)cc(Br)c1OCC(=O)NC(C)(C)C,–,20.4 µM (active)
CCOc1cc(/C=N\n2nnnc2N)ccc1O,–,45.1 µM (active)
Cc1c(N=C2C=C(Br)C(=O)C(Br)=C2)c(=O)n(-c2ccccc2)n1C,–,24.2 µM (active)
O=C1Nc2ccccc2C1=Nc1ccc2[nH]c3ccccc3c2c1,–,23.4 µM (active)

Compound,inhibition,IC50
COc1ccc(N2CCC(CNC(=S)Nc3cccc(C)c3)C2)cc1 (configuration not stated),–,72.2 µM (active)
O=C1c2ccccc2C(=O)N1/N=C/c1ccc(O)c(O)c1,–,33.2 µM (active)
NC(CSS(=O)(=O)O)=NCCC12CC3CC(CC(O)(C3)C1)C2,3.73%,–
Nc1ccc(N2CCN(c3ccccc3)CC2)c(F)c1,–,37.9 µM (active)
Cc1ccc(C2CC(=O)N3CN(c4ccc(Br)cc4)CSC3=C2C#N)o1 (configuration not stated),-7.2%,–
COc1cc(/C=c2\sc3n(c2=O)CCCN=3)ccc1O,–,17.7 µM (active)
COCC(C)NCc1ccccc1C (configuration not stated),17.2%,–
c1ccc(-c2ccccc2OCCCCn2ccnc2)cc1,13.5%,–
CN(C(=S)NC(=O)C1CC1)c1ccc(O)cc1,3.76%,–
COc1ccccc1OCC#CCn1ccnc1,17.3%,–
O=C(CNC1CC1)Nc1cc(C(F)(F)F)ccc1Cl,17.2%,–
OCCN(C=NC1=NN(c2cccc(C(F)(F)F)c2)CC1)CCO,–,42.2 µM (active)
O=c1c2ccccc2sn1-c1cccc(Cl)c1,17.9%,–
COc1cc(/C=N/NC(=O)c2cc(-c3c(C)nn(-c4ccccc4)c3C)n[nH]2)ccc1O,–,38.8 µM (active)
COc1ccc(CN2CCN(Cc3ccc(C(F)(F)F)cc3)CC2)cc1,23.6%,–
CCN(CC)c1ccc(/C=N/Nc2nc(C)cc(C)n2)c(O)c1,–,65.2 µM (active)
Cc1cc2[nH]c3c(c[n+](C)c4ccccc34)c2cc1C,21.4%,–
CN(C)/C=C/c1oc2ccc(O)cc2c1[N+](=O)[O-],–,14.2 µM (active)
O=C(CNCc1ccccn1)N1CCc2ccccc2C1,14.9%,–
COc1cc(-c2nc3ccccn3c2NCC2CCCO2)ccc1O (configuration not stated),24.2%,–
CCCCN(CC)CCNC(=O)CCC(=O)Nc1ccc2nc(N3CCN(C)CC3)cc(C)c2c1,18.5%,–
COc1cc2c(cc1N)-c1ccc(N)cc1C2,–,36.1 µM (active)
Cc1nonc1C(=O)N/N=C/c1ccc(O)cc1O,–,72 µM (active)
Cc1c(N=C2NC(=O)/C(=C/c3ccc(O)cc3)S2)c(=O)n(-c2ccccc2)n1C,–,72 µM (active)

Compound,inhibition,IC50
COc1ccccc1/C=C(/C(=O)OCC(=O)Nc1ccc(N(C)C)cc1)c1ccccc1,–,66.3 µM (active)
CC(/C=C/c1ccc(O)cc1)=N/O,–,11.8 µM (active)
CCOC(=O)c1[nH]c2ccccc2c1NC(=S)Nc1ccccc1C,–,45.3 µM (active)
O=C1NC(=S)S/C1=C\C=C\c1ccc([N+](=O)[O-])o1,6.48%,–
CC1CN(CCCCN2C(=O)c3ccccc3C2=O)CC(C)O1 (configuration not stated),16.3%,–
O=C(O)c1cc(N2C(=O)C=CC2=O)cc(N2C(=O)C=CC2=O)c1,7.56%,–
COc1cc(CNC2CCCCC2OC)cc(OC)c1 (configuration not stated),16.9%,–
CCN1/C(=C\c2ccc3ccccc3[n+]2CC)Sc2cc(C)ccc21,11.5%,–
Fc1ccc(CNCc2ccccc2Cl)cc1,16.5%,–
O=C1C(=Cc2cccc(O)c2O)SC(=S)N1CCCN1CCOCC1,25.8%,–
C=CCn1c(=O)/c(=C/c2ccc(O)cc2)s/c1=C(/C#N)c1nnc2n1CCCCC2,–,58.7 µM (active)
Oc1ccc(N=Nc2ccccc2)cc1,–,78.2 µM (active)
Nc1ccc2nc(-c3ccc(Cl)cc3)[nH]c2c1,–,67.3 µM (active)
C=CCc1cccc(Cl)c1OCCCNC1CCCC1,8.95%,–
Cc1ccc(S(=O)(=O)Oc2ccc(/C=C3\C(=N)N4N=C(S(C)(=O)=O)SC4=NC3=O)cc2)cc1,0.72%,–
Oc1ccc(/C=N/Nc2nc(N3CCCC3)nc(N3CCCC3)n2)cc1O,–,48.3 µM (active)
COc1ccc2cc(OCC(=O)NNC(=O)Nc3ccc(F)cc3)ccc2c1,–,65.5 µM (active)
Cc1ccc(C)n1/N=C1/NC(=O)CS1,-5.01% [at 10 µM],–
CCCCn1c(C)cc2cc(O)ccc21,–,30.4 µM (active)
CN(C)CCO/N=C(\c1ccc(Br)cc1)c1cccnc1,17.3%,–
NS(=O)(=O)c1ccc(Nc2nc(-c3ccc(O)cc3O)cs2)cc1,–,48.8 µM (active)
O=C(c1ccc(F)cc1)N1CCN(C2CCCCC2)CC1,19.5%,–
Cc1ccc(NC(=O)CN(C)C2CCCCC2)cc1Br,11.6%,–
CN1CCN(CCCN2c3ccccc3Sc3ccc(Cl)cc32)CC1,–,83.1 µM (active)
